In PMC7862700, “An all-to-all approach to the identification of sequence-specific readers for epigenetic DNA modifications on cytosine” one finds binding signal data, which are given here for 7 sequences.

Holding throughout (assay): DAPPL (digital affinity profiling via proximity ligation, sequencing); 10 mM Tris-HCl pH 7.5, 50 mM NaCl, 1 mM DTT, 4% glycerol, room temperature, 30 min; GST-TFs on glutathione beads, 16-mer random dsDNA library, 0.1% formaldehyde crosslink after washing; high values mean tight binding
Holding throughout (details): protein: recombinant; tags: N-terminal GST; dsDNA, one strand shown

One experiment addresses T1, FLI1 (Homo sapiens, UniProt Q01543 1-452).
T1 sequence: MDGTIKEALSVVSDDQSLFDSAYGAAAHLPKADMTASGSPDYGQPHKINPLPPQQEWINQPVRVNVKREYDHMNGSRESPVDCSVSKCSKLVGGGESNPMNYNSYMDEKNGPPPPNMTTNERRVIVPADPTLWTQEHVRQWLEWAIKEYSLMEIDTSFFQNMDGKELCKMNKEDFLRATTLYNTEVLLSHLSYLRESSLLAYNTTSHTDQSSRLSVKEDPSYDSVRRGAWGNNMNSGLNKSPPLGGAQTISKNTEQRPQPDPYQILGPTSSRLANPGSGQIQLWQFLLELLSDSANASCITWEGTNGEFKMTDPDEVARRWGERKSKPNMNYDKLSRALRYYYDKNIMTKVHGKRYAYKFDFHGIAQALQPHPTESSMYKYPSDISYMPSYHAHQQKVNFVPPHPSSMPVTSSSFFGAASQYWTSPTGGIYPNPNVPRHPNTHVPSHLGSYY
The gist of the method: (§1)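 Binding signal is given per hexamer as its read frequency for a factor divided by its frequency in the tag-only sample. GST-fused human transcription factors were expressed in yeast, captured on glutathione beads, barcoded with DNA and pooled with that sample, then incubated with 200 nmole of a 16-mer random double-stranded DNA library in Tris/NaCl/DTT/glycerol buffer for 30 min at room temperature. The pools were then washed, crosslinked, proximity-ligated, amplified by PCR and sequenced on an Illumina NextSeq500.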

The target in the next experiment is T2, ELK1 (Homo sapiens, UniProt P19419 1-428).
T2 sequence: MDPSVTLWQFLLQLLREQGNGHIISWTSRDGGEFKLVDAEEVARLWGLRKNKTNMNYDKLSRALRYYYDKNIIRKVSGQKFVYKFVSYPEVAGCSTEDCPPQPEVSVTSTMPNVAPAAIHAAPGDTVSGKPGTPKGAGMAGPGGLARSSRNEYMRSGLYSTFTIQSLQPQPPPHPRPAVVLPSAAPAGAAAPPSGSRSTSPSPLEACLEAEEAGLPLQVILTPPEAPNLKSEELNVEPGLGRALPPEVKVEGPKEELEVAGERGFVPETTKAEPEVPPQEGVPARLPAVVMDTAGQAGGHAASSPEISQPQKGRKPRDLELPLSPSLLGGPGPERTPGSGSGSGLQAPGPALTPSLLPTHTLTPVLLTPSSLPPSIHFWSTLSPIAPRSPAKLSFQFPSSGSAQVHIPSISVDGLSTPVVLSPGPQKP
The gist of the method:
as §1

The next experiment addresses T3, GABPA (Homo sapiens, UniProt Q06546 1-454).
T3 sequence: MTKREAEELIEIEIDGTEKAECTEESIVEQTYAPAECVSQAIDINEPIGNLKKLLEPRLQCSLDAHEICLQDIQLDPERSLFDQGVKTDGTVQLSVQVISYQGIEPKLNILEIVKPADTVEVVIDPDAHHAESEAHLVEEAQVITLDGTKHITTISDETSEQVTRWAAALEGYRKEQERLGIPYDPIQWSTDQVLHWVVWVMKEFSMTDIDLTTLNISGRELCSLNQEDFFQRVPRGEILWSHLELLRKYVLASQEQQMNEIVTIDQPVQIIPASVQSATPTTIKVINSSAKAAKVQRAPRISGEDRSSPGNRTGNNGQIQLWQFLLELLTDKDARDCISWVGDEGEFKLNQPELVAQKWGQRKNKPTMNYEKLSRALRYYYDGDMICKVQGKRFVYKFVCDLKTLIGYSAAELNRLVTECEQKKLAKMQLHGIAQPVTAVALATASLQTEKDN
The gist of the method:
as §1

A further experiment deals with T4, ERG (Homo sapiens, UniProt P11308 1-479).
T4 sequence: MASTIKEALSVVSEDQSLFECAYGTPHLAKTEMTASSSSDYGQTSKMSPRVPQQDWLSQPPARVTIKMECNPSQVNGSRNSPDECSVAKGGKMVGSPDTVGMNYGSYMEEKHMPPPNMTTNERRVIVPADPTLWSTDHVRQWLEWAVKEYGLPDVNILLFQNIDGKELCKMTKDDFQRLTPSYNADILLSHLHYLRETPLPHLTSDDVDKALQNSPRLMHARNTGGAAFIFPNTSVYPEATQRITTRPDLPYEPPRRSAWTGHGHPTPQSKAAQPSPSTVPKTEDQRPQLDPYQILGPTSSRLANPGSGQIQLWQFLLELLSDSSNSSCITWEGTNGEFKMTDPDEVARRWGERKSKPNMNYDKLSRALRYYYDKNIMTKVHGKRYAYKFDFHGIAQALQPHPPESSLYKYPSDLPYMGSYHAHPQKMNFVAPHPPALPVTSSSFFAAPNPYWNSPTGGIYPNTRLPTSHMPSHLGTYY
In a few lines:
as §1

The target in a further experiment is ELF1 (Homo sapiens, UniProt P32519 1-619). The gist of the method:
as §1

Another experiment addresses T5, EHF (Homo sapiens, UniProt Q9NZC4 1-300).
T5 sequence: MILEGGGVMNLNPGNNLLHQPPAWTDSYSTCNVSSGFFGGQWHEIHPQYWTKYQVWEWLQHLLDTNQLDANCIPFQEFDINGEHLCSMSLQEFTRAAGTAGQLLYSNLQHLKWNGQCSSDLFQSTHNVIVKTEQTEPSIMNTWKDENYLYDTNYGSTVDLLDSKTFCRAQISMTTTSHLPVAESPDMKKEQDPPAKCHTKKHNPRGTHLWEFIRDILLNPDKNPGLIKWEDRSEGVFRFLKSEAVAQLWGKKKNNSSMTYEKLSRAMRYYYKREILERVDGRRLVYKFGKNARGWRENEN
The gist of the method:
as §1

Another experiment has as its target SPI1 (Homo sapiens, UniProt P17947 1-270). In a few lines:
as §1

The target of another experiment is SPIB (Homo sapiens, UniProt Q01892 1-262). In a few lines:
as §1

Another experiment has as its target T6, ELK3 (Homo sapiens, UniProt P41970 1-407).
T6 sequence: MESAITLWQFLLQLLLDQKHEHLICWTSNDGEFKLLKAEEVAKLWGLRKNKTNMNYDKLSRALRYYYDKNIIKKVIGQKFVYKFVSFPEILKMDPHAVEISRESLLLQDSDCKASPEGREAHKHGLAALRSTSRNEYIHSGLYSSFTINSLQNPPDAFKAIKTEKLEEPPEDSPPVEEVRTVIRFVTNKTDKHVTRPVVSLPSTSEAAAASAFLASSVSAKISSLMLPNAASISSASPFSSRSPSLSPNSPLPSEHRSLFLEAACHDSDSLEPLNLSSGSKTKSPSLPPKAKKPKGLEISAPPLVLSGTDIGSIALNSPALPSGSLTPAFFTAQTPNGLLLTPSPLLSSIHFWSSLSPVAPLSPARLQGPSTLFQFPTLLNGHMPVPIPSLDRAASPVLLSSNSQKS
In a few lines:
as §1

SPIB, sequence (Q01892 whole entry): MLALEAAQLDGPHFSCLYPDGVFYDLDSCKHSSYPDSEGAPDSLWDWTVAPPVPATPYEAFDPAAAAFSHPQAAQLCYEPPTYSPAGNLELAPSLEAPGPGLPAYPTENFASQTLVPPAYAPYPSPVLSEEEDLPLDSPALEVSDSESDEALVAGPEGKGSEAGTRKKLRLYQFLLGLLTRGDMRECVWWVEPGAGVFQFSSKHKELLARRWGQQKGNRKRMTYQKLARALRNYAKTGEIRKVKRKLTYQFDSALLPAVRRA
ELF1, sequence (P32519 whole entry): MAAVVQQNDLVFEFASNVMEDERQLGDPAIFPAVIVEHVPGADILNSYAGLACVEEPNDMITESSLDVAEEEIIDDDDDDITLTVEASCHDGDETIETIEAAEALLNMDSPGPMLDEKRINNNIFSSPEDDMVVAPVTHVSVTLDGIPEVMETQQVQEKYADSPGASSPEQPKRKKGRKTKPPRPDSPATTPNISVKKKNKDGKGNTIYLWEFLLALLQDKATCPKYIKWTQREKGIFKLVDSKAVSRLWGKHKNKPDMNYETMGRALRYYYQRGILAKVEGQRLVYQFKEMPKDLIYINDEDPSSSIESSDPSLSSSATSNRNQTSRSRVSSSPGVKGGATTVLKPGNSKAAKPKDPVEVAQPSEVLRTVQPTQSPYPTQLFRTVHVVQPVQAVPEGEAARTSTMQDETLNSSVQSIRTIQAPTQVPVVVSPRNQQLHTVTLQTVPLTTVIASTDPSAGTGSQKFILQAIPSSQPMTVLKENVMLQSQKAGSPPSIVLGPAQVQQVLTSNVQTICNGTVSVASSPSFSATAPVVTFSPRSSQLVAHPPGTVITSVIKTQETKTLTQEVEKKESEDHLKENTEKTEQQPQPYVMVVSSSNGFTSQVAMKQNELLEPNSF

On to CTCTTG, for which the binding signal in the experiment with FLI1 is 1.4 fold enrichment (6-mer frequency, TF over GST control); with ELK1, 1.33 fold enrichment (6-mer frequency, TF over GST control); in the experiment with GABPA, 1.41 fold enrichment (6-mer frequency, TF over GST control); in the experiment with ERG, 1.29 fold enrichment (6-mer frequency, TF over GST control); with ELF1, 1.36 fold enrichment (6-mer frequency, TF over GST control); with EHF it was 1.3 fold enrichment (6-mer frequency, TF over GST control). Moreover, the binding signal in the experiment with SPI1 is 1.3 fold enrichment (6-mer frequency, TF over GST control); with SPIB, 1.43 fold enrichment (6-mer frequency, TF over GST control); in the experiment with ELK3, 1.53 fold enrichment (6-mer frequency, TF over GST control).

With AACCTA, the binding signal was 1.03 fold enrichment (6-mer frequency, TF over GST control) in the experiment with FLI1; 1.08 fold enrichment (6-mer frequency, TF over GST control) with ELK1; 1.1 fold enrichment (6-mer frequency, TF over GST control) with GABPA; 1.01 fold enrichment (6-mer frequency, TF over GST control) with ERG; 1.1 fold enrichment (6-mer frequency, TF over GST control) in the experiment with ELF1; 1.11 fold enrichment (6-mer frequency, TF over GST control) with EHF. The binding signal with SPI1 was 1.08 fold enrichment (6-mer frequency, TF over GST control); in the experiment with SPIB it was 1.1 fold enrichment (6-mer frequency, TF over GST control); with ELK3 it was 1.1 fold enrichment (6-mer frequency, TF over GST control).

ACCTAA: the binding signal in the experiment with FLI1 is 1.19 fold enrichment (6-mer frequency, TF over GST control); in the experiment with ELK1, 1.08 fold enrichment (6-mer frequency, TF over GST control); with GABPA, 1.17 fold enrichment (6-mer frequency, TF over GST control); in the experiment with ERG, 1.13 fold enrichment (6-mer frequency, TF over GST control); with ELF1, 1.18 fold enrichment (6-mer frequency, TF over GST control); in the experiment with EHF, 1.12 fold enrichment (6-mer frequency, TF over GST control). Further, the binding signal was 1.2 fold enrichment (6-mer frequency, TF over GST control) in the experiment with SPI1; 1.19 fold enrichment (6-mer frequency, TF over GST control) with SPIB; 1.2 fold enrichment (6-mer frequency, TF over GST control) in the experiment with ELK3.

As to CTTGGT, the binding signal is 1.63 fold enrichment (6-mer frequency, TF over GST control) with FLI1; 1.44 fold enrichment (6-mer frequency, TF over GST control) in the experiment with ELK1; 1.55 fold enrichment (6-mer frequency, TF over GST control) with GABPA; 1.42 fold enrichment (6-mer frequency, TF over GST control) with ERG; 1.46 fold enrichment (6-mer frequency, TF over GST control) with ELF1; 1.53 fold enrichment (6-mer frequency, TF over GST control) with EHF. Also, the binding signal was 1.4 fold enrichment (6-mer frequency, TF over GST control) in the experiment with SPI1; 1.57 fold enrichment (6-mer frequency, TF over GST control) in the experiment with SPIB; 1.66 fold enrichment (6-mer frequency, TF over GST control) with ELK3.

On to TAGCTT, for which the binding signal in the experiment with FLI1 was 1.18 fold enrichment (6-mer frequency, TF over GST control); with ELK1, 1.26 fold enrichment (6-mer frequency, TF over GST control); with GABPA, 1.31 fold enrichment (6-mer frequency, TF over GST control); with ERG it was 1.17 fold enrichment (6-mer frequency, TF over GST control); with ELF1 it was 1.21 fold enrichment (6-mer frequency, TF over GST control); with EHF, 1.21 fold enrichment (6-mer frequency, TF over GST control). For the same sequence, the binding signal with SPI1 is 1.25 fold enrichment (6-mer frequency, TF over GST control); in the experiment with SPIB, 1.29 fold enrichment (6-mer frequency, TF over GST control); in the experiment with ELK3, 1.31 fold enrichment (6-mer frequency, TF over GST control).

On to ATTATG, for which the binding signal is 1.3 fold enrichment (6-mer frequency, TF over GST control) with FLI1; 1.18 fold enrichment (6-mer frequency, TF over GST control) with ELK1; 1.16 fold enrichment (6-mer frequency, TF over GST control) with GABPA; 1.2 fold enrichment (6-mer frequency, TF over GST control) in the experiment with ERG; 1.2 fold enrichment (6-mer frequency, TF over GST control) with ELF1; 1.25 fold enrichment (6-mer frequency, TF over GST control) with EHF. Moreover, the binding signal in the experiment with SPI1 is 1.25 fold enrichment (6-mer frequency, TF over GST control); with SPIB, 1.25 fold enrichment (6-mer frequency, TF over GST control); with ELK3, 1.17 fold enrichment (6-mer frequency, TF over GST control).

Turning to CATTTA, the binding signal in the experiment with FLI1 was 1.28 fold enrichment (6-mer frequency, TF over GST control); with ELK1, 1.23 fold enrichment (6-mer frequency, TF over GST control); in the experiment with GABPA it was 1.31 fold enrichment (6-mer frequency, TF over GST control); in the experiment with ERG it was 1.25 fold enrichment (6-mer frequency, TF over GST control); with ELF1, 1.27 fold enrichment (6-mer frequency, TF over GST control); with EHF it was 1.32 fold enrichment (6-mer frequency, TF over GST control). For the same sequence, the binding signal with SPI1 is 1.26 fold enrichment (6-mer frequency, TF over GST control); in the experiment with SPIB, 1.18 fold enrichment (6-mer frequency, TF over GST control); in the experiment with ELK3, 1.23 fold enrichment (6-mer frequency, TF over GST control).
